{"source": "PubChem BioAssay (EPA / NIEHS)", "note": "Activity calls are given as the source filed them. The calls were made as follows: active = hit-call score of the fitted dose curve at least 0.9, where 1 is the maximum; inactive = score below 0.9.", "data": [{"assay": "CCTE_Padilla_ZF_Score.Living: CCTE's 144 Hour Post-fertilization zebrafish Assay Score for Viability, Padilla Lab (AID 2284410);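 also: larval death at 6 dpf judged by absent heartbeat or coagulation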", "experimental": "CCTE_Padilla_ZF_Phenotype_Score is a whole embryo, multiplexed assay using zebrafish ova exposed for 144 hours post fertilization on a 96-well plate.CCTE_Padilla_ZF_Score.Living is one of one assay component(s) measured or calculated from the CCTE_Padilla_ZF_Phenotype_Score assay. It is designed to make measurements of zebrafish development as detected with brightfield microscopy of developing zebrafish embryos.Data from the assay component CCTE_Padilla_ZF_Score.Living was analyzed into 1 assay endpoints. This assay endpoint, CCTE_Padilla_ZF_Score.Living, was analyzed in the positive analysis fitting direction relative to DMSO as the negative control and baseline of activity. Using a type of viability reporter, gain-of-signal activity can be used to understand changes in developmentals as they relate to the whole embryo. To generalize the intended target to other relatable targets, this assay endpoint is annotated to the zebrafish development intended target family, where the subfamily is embryonic mortality.\nZebrafish husbandry: Wild type adult zebrafish (Danio rerio; undefined outbred stock obtained from Aquatic Research Organisms, Hampton, NH, 03842) were housed in an AAALAC-approved animal facility at 28C with a 14:10 h light: dark cycle (lights on at 08:30 h). Adult fish (2-3 females per male; density = 15-20 adults per tank) were kept in one of several 9-liter (L) flow-through colony tanks (Aquaneering Inc., San Diego, CA). All adults in a colony tank were placed in a 2 L (static) breeding tank (Aquatic Habitats, Apopka, FL) one hour prior to light onset. Typically, adults from two to three colony tanks were mated on the same day. Two hours after light onset the adults were returned to the colony tank. All embryos were gathered from each breeder tank, pooled, and placed in a 28C water bath for 2 h, followed by two washes with 0.06% bleach (v/v) in 10% Hanks' Balanced Salt Solution (13.7 mM NaCl 0.54 mM KCl, 25 uM Na2HPO4, 130 uM CaCl2 100 um MgSO4 and 420 um NaHCO3,), hereafter referred to as Hanks' solution, for 5 min in order to remove any residual bacteria or fungi. Immediately following washing, the embryos were examined, and healthy embryos were separated from dead or unfertilized eggs and moved into fresh Hanks'. Chemical exposures: Zebrafish embryos were exposed in 96-well plates. Between 6- and 8-hours post fertilization (hpf), healthy embryos (with chorions) were transferred, one embryo per well, into 96 well (0.5 mL) microtiter plates (Cell Culture-Treated, Flat-Bottom Microplate 96 well [Corning Costar, Kennebunk, ME; Cat 09-761-145]) filled with 200 uL of Hanks' solution. A random number generator was used to assign the order in which the rows of embryos were plated in 96 well plates each week. After plating, the embryos were dosed with 0.8 uL of the chemical dosing solution then immediately sealed with AlumaSeal II (Excel Scientific Inc, Victorville, CA) to prevent volatilization of the chemicals, and then placed in a leakproof secondary container. These containers were placed in an incubator maintained on a 14:10 h light: dark cycle at 26C for rearing. On 5 dpf, live larvae were gently moved out of the plate with test chemicals and into a new 96 well mesh plate (Millipore Corp., Bedford, MA) with just the Hanks' solution. Once within the mesh well plate, the animals were rinsed with 400 uL of fresh Hanks' three times, and then the plates were covered with a non-adhesive material (Microseal A, BioRad, Hercules, CA), plate lid added, and then plate sides wrapped in Parafilm (PM992, Bermis Company, Neenah, WI), and returned to the incubator. […]", "values": [{"compound": "FC(F)C(F)(F)COCC1CO1", "note": "(stereo not given)", "outcome": "inactive"}, {"compound": "OCCC(F)(F)C(F)(F)C(F)(F)C(F)(F)F", "outcome": "inactive"}, {"compound": "OC(O)(C(F)C(O)(O)C(F)(F)F)C(F)(F)F", "outcome": "inactive"}, {"compound": "O=S(=O)(O)CCC(F)(F)C(F)(F)C(F)(F)C(F)(F)C(F)(F)C(F)(F)F", "outcome": "inactive"}, {"compound": "FC(F)(F)C(F)(F)C(F)(F)C(F)(F)C(F)(F)C(F)(F)I", "outcome": "inactive"}, {"compound": "NCC(F)(F)C(F)(F)C(F)(F)C(F)(F)F", "outcome": "inactive"}, {"compound": "C[Si](C)(C)C(F)(F)C(F)(F)C(F)(F)F", "outcome": "inactive"}, {"compound": "O=C(Cl)C(F)(F)C(F)(F)C(F)(F)C(=O)Cl", "outcome": "inactive"}, {"compound": "FC(F)(F)COC(OCC(F)(F)F)OCC(F)(F)F", "outcome": "inactive"}, {"compound": "FC(F)=C(F)C(F)(F)C(F)(F)C(F)(F)C(F)(F)C(F)(F)C(F)(F)F", "outcome": "inactive"}]}]}
